Assay results taken from the supplement of paper PMC12669032.
Values without a mark were called inactive.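 Rule for the calls: active = AUC reduced over 20% with Padj below 0.05 in at least 2 of 3 replicates; inactive = otherwise.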

Assays:
[1] = tested on: Roseburia intestinalis; test: growth AUC relative to DMSO control (median of replicates) (fraction); higher = more growth (less inhibition), active = hit call of the paper; conditions: 20 µM; 24 h
Method in brief: (§1)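 Area under the growth curve was normalised to the plate median of solvent-only wells, or to row and column medians on the industrial chemical plate. Growth curves came from anaerobic gut bacterial monocultures in mGAM at 37 °C, seeded at OD600 0.05 with 20 µM compound (1% DMSO), and read at OD600 hourly for 24 h with the minimum OD set to 0. The value is the median of three biological replicates grown on separate days.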

[2] = tested on: Streptococcus salivarius; test: as above; conditions: 20 µM; 24 h
Method in brief: as §1

With `CO/C=C(/C(=O)OC)c1ccccc1COc1cccc(C(F)(F)F)n1` the “growth AUC” value [1] was 0.989 and the “growth AUC” value [2] was 0.999.
In the case of `Clc1ccc(Cl)cc1`, the “growth AUC” value [1] is reported as 1.01 and the “growth AUC” value [2] is reported as 1.02.
`CNC(=O)O/N=C/C(C)(C)S(C)=O` (centres undefined) was tested, and the “growth AUC” value [1] was 0.994 and the “growth AUC” value [2] was 1.01.
In the case of `O=C(Nc1ccc(F)cc1F)c1cccnc1Oc1cccc(C(F)(F)F)c1`, the “growth AUC” value [1] is reported as 0.933 and the “growth AUC” value [2] is reported as 0.958.
In the case of `COP(=O)(OC)Oc1ccc([N+](=O)[O-])cc1`, the “growth AUC” value [1] is reported as 1.04 and the “growth AUC” value [2] is reported as 1.03.
For `Cc1c(N)cccc1N`, the “growth AUC” value [1] was 0.997 and the “growth AUC” value [2] was 1.01.
In the case of `CCSC(C)CC1CC(=O)C(/C(CC)=N/OC/C=C/Cl)=C(O)C1` (mixture of isomers), the “growth AUC” value [1] is reported as 1.01 and the “growth AUC” value [2] is reported as 0.919.
For `CCOC(=O)C(O)(c1ccc(Cl)cc1)c1ccc(Cl)cc1`, the “growth AUC” value [1] was 1.03 and the “growth AUC” value [2] was 0.978.
`O=c1ccc(=O)[nH][nH]1` was tested, and the “growth AUC” value [1] was 1.01 and the “growth AUC” value [2] was 0.965.
`CCOP(=S)(Oc1cnc(C(C)(C)C)nc1)OC(C)C` (centres undefined) was tested, and the “growth AUC” value [1] was 1.01 and the “growth AUC” value [2] was 0.994.
For `NC(=O)/N=C1/SCCN1Cc1ccc(Cl)nc1`, the “growth AUC” value [1] was 0.989 and the “growth AUC” value [2] was 1.04.
For `CCC1COC(Cn2cncn2)(c2ccc(Cl)cc2Cl)O1` (centres undefined), the “growth AUC” value [1] was 0.936 and the “growth AUC” value [2] was 0.948.
With `COP(N)(=S)Oc1ccccc1C(=O)OC(C)C` (centres undefined) the “growth AUC” value [1] was 1.07 and the “growth AUC” value [2] was 0.991.
With `CCN(CC)C(=S)[S-].O.O.O.[Na+]` the “growth AUC” value [1] was 0.894 and the “growth AUC” value [2] was 1.03.
With `CCCOC(=O)c1ccccc1C(=O)OCCC` the “growth AUC” value [1] was 1.1 and the “growth AUC” value [2] was 1.01.
For `CC1(C)C(/C=C(\Cl)c2ccc(Cl)cc2)C1C(=O)OC(C#N)c1ccc(F)c(Oc2ccccc2)c1` (centres undefined), the “growth AUC” value [1] was 1.07 and the “growth AUC” value [2] was 1.03.
For `CC(=NCc1ccc(Cl)nc1)NC#N`, the “growth AUC” value [1] was 0.997 and the “growth AUC” value [2] was 1.
